PubChem BioAssay (NCI)
About 83,000 compounds went through this panel and 20% of them were active in at least one assay; those are over-represented in the sample as a whole.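 The test compound was applied at a single concentration to cells in 96-well plates for 48 hours, and percent growth was recorded.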 Values without a mark were called inactive. Calls of active or inactive are those of the source. How the source made its calls: active means growth percent below 10; inactive means the rest.

What was measured:
Assay in all cases: NCI-60 one-dose screen, 48 h (100 = growth as untreated, 0 = no growth, -100 = all killed)
Conditions in all cases: 10 µM unless noted
SR leukemia = tested on: SR leukemia
RPMI-8226 leukemia = tested on: RPMI-8226 leukemia
OVCAR-8 ovarian = tested on: OVCAR-8 ovarian
OVCAR-4 ovarian = tested on: OVCAR-4 ovarian
SK-OV-3 ovarian = tested on: SK-OV-3 ovarian
IGROV1 ovarian = tested on: IGROV1 ovarian
OVCAR-3 ovarian = tested on: OVCAR-3 ovarian
HS 578T breast = tested on: HS 578T breast
NCI/ADR-RES ovarian = tested on: NCI/ADR-RES ovarian
OVCAR-5 ovarian = tested on: OVCAR-5 ovarian

| SMILES | growth (SR leukemia) | growth (RPMI-8226 leukemia) | growth (OVCAR-8 ovarian) | growth (OVCAR-4 ovarian) | growth (SK-OV-3 ovarian) | growth (IGROV1 ovarian) | growth (OVCAR-3 ovarian) | growth (HS 578T breast) | growth (NCI/ADR-RES ovarian) | growth (OVCAR-5 ovarian) |
| --- | --- | --- | --- | --- | --- | --- | --- | --- | --- | --- |
| COc1ccc(/C(=C\c2ccc3c(c2)OCO3)C(=O)Nc2nc3ccccc3s2)cc1OC | 69.8% | 78.2% | 86.8% | 92.2% | 102% | 101% | 97% | 95% | 98.1% |  |
| O=[N+]([O-])c1ccc(N/N=C(\C(=N/Nc2ccc([N+](=O)[O-])cc2[N+](=O)[O-])c2ccccc2)c2ccccc2)c([N+](=O)[O-])c1 | -1.67% (active) | 93.3% | 87.6% | 5.4% (active) | 106% | 92.3% | 84% | 74.4% | 90.4% |  |
| Cn1cc(-c2nc(-c3cn(C)c4ncccc34)cs2)c2ccccc21 | 18.4% | 39.6% | 47.9% |  |  | 45% | -17.8% (active) | 81% |  | 73% |
| CCCCC[C@H]1C/C=C2/C(=O)C(Cl)=C[C@@H]2C/C=C\CCCC(=O)O[C@@H](CCCCC)C/C=C2/C(=O)C(Cl)=C[C@@H]2C/C=C\CCCC(=O)O1 | -7.23% (active) | -13.6% (active) | -13.9% (active) | 16% | -21.4% (active) | -44.4% (active) | -82.7% (active) | 32.4% | 19.8% |  |
| Cn1cc(-c2nc(-c3c[nH]c4ncccc34)cs2)c2cc(F)ccc21 | 13.7% | 36.4% | 51.4% |  | 55.9% | 26.5% | 21% | 66.8% | 8.92% (active) | 21.4% |
| NC(=O)NCC1CCCCC1 | 99.4% | 108% | 114% | 102% | 109% | 101% | 109% | 112% | 95.1% |  |
| N#C/C(=C\c1ccc(-c2ccc(Cl)cc2)o1)c1nc(-c2ccco2)cs1 | 95% | 64.7% | 97.5% | 4.22% (active) | 90.9% | 68.1% | 106% | 102% | 97.4% |  |
| CCCCN1CCCCn2c1nc1c2c(=O)n(C)c(=O)n1C | 87.6% | 103% | 95.5% | 107% | 110% | 106% | 102% | 100% | 99.9% |  |
| CCC(c1ccc(OC)cc1)C(CC)c1ccc(O)c(CN2CCCCC2)c1 (centres undefined) | -3.74% (active) | 5.83% (active) | 80.4% | 67.1% | 84.9% | 69.6% | 73.9% | 79% | 60.9% |  |
| Clc1ccc2[nH]cc(-c3nc(-c4c[nH]c5ncccc45)cs3)c2c1 | 9.06% (active) | 37.6% | 46.2% |  | 59.6% | 32.8% | 55.9% | 75.7% | 38.7% | 80.6% |
| COc1ccc2[nH]c(-c3ccc(Cl)cc3)cc(=O)c2c1 | 100% | 96.3% | 103% | 98.5% | 99.6% | 102% | 106% | 99.7% | 102% |  |
| CC1(c2ccccc2)OC1C(=O)O (centres undefined) | 101% | 108% | 107% | 112% | 117% | 96.8% | 103% | 109% | 94.5% |  |
| O=C(O)c1cccc2c1Cc1cc([N+](=O)[O-])ccc1-2 | 89% | 100% | 108% |  |  | 92.3% | 115% | 95% | 100% | 106% |
| COC(=O)[C@]12CC[C@@H](C)[C@H](C)[C@@H]1C1=CC[C@@H]3[C@@]4(C)C(c5ncon5)=C[C@@](C)(CO)C4=CC[C@@]3(C)[C@]1(C)CC2 | -15.5% (active) | -32.4% (active) | -6.22% (active) | 5.83% (active) | 68.9% | -10.8% (active) | -86.8% (active) | 12.5% | 6.21% (active) |  |
| CCOc1ccc(NC(=O)c2ccoc2COc2ccccc2)cc1 | 113% | 91.8% | 104% | 101% | 106% | 93.5% | 109% | 105% | 102% |  |
| O=C1CNCCN1 | 102% | 98.9% | 103% | 108% | 112% | 99.7% | 109% | 100% | 106% |  |
| O=C1c2cc3c(cc2-c2c1c1ccc(Cl)cc1c(=O)n2C[C@H](O)[C@@H](O)[C@H](O)CO)OCO3 | 0.866% (active) | 0.957% (active) | 1.03% (active) | 18.6% | -23.1% (active) | 9.99% (active) | -10.4% (active) | 11.3% | 7.03% (active) |  |
| CC(=O)Oc1ccccc1C(=O)/C=C/c1cccc([N+](=O)[O-])c1 | -30.8% (active) | -17.4% (active) | 77.7% |  | 102% | 37.3% | 66.4% | 71.2% | 74.3% | 110% |
| CC/C(=N/NC(N)=O)c1ccccc1 | 110% | 97.8% | 103% | 120% | 116% | 108% | 109% | 104% | 104% |  |
| CC1c2ccccc2N(S(=O)(=O)c2ccccc2)C1C (centres undefined) | 34.8% | 91.9% | 103% |  | 91.2% | 92.4% | 98.1% | 92.7% | 70.4% | 108% |
| Cc1ccc(-c2nn(Cc3cn(-c4cc(C)nc5ccccc45)nn3)c3ncnc(N)c23)cc1 | 61.6% | 35.6% | 62.5% | 51.7% | 56.5% | 15.5% | 53.1% | 18.2% | 59.7% |  |
| O=[N+]([O-])c1cccc(/C=N\Nc2ccccc2)c1 | 89.6% | 86.5% | 63.8% |  | 95.8% | 60.1% | 73.1% | 71.7% | 48.7% | 74.7% |
| CCN(CC)CCCCCNc1cc(OC(=O)c2ccccc2)cc2cccnc12 | -38.1% (active) | 100% | 121% | 80.9% | 108% | 105% | 51.6% | 103% | 99.3% |  |
| Cn1cc(-c2csc(-c3cn(C(=O)OC(C)(C)C)c4ccc(Br)cc34)n2)c2cccnc21 | 58% | 84.5% | 70.7% |  | 98.7% | 93.2% | 98.3% | 94.7% | 82.5% | 95.5% |
| COC(=O)[C@@H]1[C@H]2C[C@H]3c4[nH]c5cc(OC)ccc5c4CCN3C[C@@H]2C[C@H](OC(=O)/C=C/c2ccnc(OC)c2)[C@H]1OC | 73.1% | 69.6% | 88.4% |  |  | 83.2% | 90.3% | 90.9% | 81.6% | 102% |
| Nc1c(Cl)cc(N=Nc2ccccc2)cc1Cl | 85.4% | 89.9% | 104% |  | 99% | 12.5% | 84.6% | 94.8% | 100% | 31.5% |
| C=C(C)[C@@H]1CC[C@]2(c3nnc(-c4ccncc4)o3)CC[C@]3(C)[C@H](CC[C@@H]4[C@@]5(C)CCC(=O)NC(C)(C)[C@@H]5CC[C@]43C)[C@@H]12 | 78.3% | 81.4% | 92.6% | 89.5% | 100% | 92.3% | 44.6% | 95.8% | 97.5% |  |
| COc1cc2ncnc(Nc3ccc(OCc4cccc(F)c4)c(Cl)c3)c2cc1NC(=O)C1CCCC1 | 91% | 89.9% | 76.9% | 100% | 13% | 52.2% | 77.9% | 91.8% |  |  |
| N#Cc1cnc2cc(OC[C@@H](O)CO)c(NC(=O)C3CCCC3)cc2c1Nc1ccc(OCc2cccc(F)c2)c(Cl)c1 | 13.4% | -13.5% (active) | -13.6% (active) | -74.8% (active) | 27% | 4.22% (active) | -82% (active) | -32.2% (active) |  |  |
| CC(C)=CCC/C(C)=C/CC/C(C)=C/CSC[C@H](NC(=O)CCCCCN1CCN(C)CC1)C(=O)NC1CCCCCC1 | -20.1% (active) | 51.8% | 80.7% |  | 96.4% | 69.8% | 76.6% | 76.2% | 72.3% | 68.7% |
